Values without a mark were called inactive. Results filed as inconclusive are left out. Calls of active or inactive are those of the source. Unless noted, calls follow the shape of the dose curve; as a rule, active = well fitted curve in the direction sought with a large enough effect; inconclusive = small, poorly fitted or top-dose-only effect, or another doubt; inactive = no such curve, though single readings can be large; an effect the other way counts as inactive or inconclusive. Numbered stars: 1 amine (or outer) side, 2 acyl side, 3 side chain; on linkers, the order of the positions; unused ones are H or OH. Bridge positions count the residues as written; N and C are the ends. Square brackets hold non-standard residues; d marks the D form. Peptide text beside a SMILES is read from it. I, II: the chains in the order shown. Actinocin(9to1) = Cc1c2oc3c(C)ccc(C(=O)[*:1])c3nc-2c(C(=O)[*:2])c(N)c1=O; NMeV = CN[C@H](C(=O)O)C(C)C; Sar = CNCC(=O)O

Drawing on PubChem BioAssay (NCATS), this text covers outcome, Potency and activity change, negative = cytotoxicity for 14 molecules.

In assay [1] the target is 3',5'-cyclic-AMP phosphodiesterase 4B (Homo sapiens) (UniProt Q07343). The assay can be described thus: qHTS Assay for Inhibitors of PDE-IV (AID 607; active = well fitted activation curve with a large enough effect in the main read-out, with a control signal flat, not every such curve was filed as active; also: % of control where 0% means no effect). A digest of the protocol: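 HEK293 ACTOne cells with CNG channel (1000/well), endogenous PDE4; membrane potential dye, compounds up to 22.9 uM final. Fluorescence Ex 535/Em 590; RO 20-1724 (100 uM final) as reference.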
(In general: Quantitative high-throughput screening tests each substance at several concentrations.)

The target of assay [2] is Guanine nucleotide-binding protein G(i) subunit alpha-1 (Homo sapiens) (UniProt P63096). The experiment in a line: qHTS Assay for Inhibitors of RGS12 GoLoco Motif Activity (Green Fluorophore) (AID 879).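 Also: 0% = labeled peptide with Gαi1 and full inhibition = labeled peptide alone without protein; negative values mean loss of peptide binding seen as reduced polarization.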 A digest of the protocol:
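A drop in FITC polarization marked displacement of the FITC-tagged RGS12 GoLoco peptide (10 nM) from Gαi1 (50 nM). Compounds were incubated 10 min at room temperature in Tris pH 7.5 buffer containing 150 mM NaCl, 0.1 mM GDP and 0.05% NP40; unlabeled peptide titration served as control.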

Assay [3] can be described thus: Cellular Toxicity (caspase-3) HUV-EC-C (AID 656).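 Also: 0% = DMSO basal and 100% = 100 µM tamoxifen.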 A digest of the protocol: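 Concentration-dependent caspase 3/7 induction was assessed in HUV-EC-C cells exposed for 16 hours. Data scaled between DMSO and tamoxifen (100 uM) controls.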
Assay [4] can be described thus: Cellular Toxicity (caspase-3) MRC-5 (AID 659). Also: potency is read from the fitted curve at half-maximal effect.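 As to caspase-3 activation: 0% = DMSO basal and 100% = 10 µM staurosporine.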 As to conditions: Potency: caspase-3 activation. A digest of the protocol: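 Luminescent Caspase-Glo 3/7 read-out (1 h, room temperature) after a 16 h, 37 °C compound exposure of MRC-5 lung fibroblasts at 1500 cells/well. Concentration-response AC50 from Hill equation; 0% DMSO, 100% 10 uM staurosporine.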
Assay [5] can be described thus: Cellular Toxicity (caspase-3) SK-N-SH (AID 661). Also: potency is read from the fitted curve at half-maximal effect.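 As to caspase-3 activation: 0% = DMSO basal and 100% = 10 µM staurosporine.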 An outline of the steps:
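Apoptosis readout in SK-N-SH neuroblastoma: Caspase-Glo 3/7 luminescence following 16 hr treatment in complete culture medium. Normalization used DMSO and 10 uM staurosporine controls.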

The nature of assay [6]: Cellular Toxicity (caspase-3) H-4-II-E (AID 663). Also: potency is read from the fitted curve at half-maximal effect.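 As to caspase-3 activation: cells exposed to compound for 16 hr before readout; 0% = DMSO basal and 100% = 100 µM tamoxifen.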 As to conditions: Potency: caspase-3 activation. An outline of the steps:
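Caspase 3/7 activation measured by luminescent aminoluciferin substrate cleavage after 16 hr compound treatment of H-4-II-E cells in complete medium. Increase normalized between DMSO (basal) and 100 uM tamoxifen (100%); Hill-equation AC50 from concentration-response.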

Assay [7] in a line: Cellular Toxicity (caspase-3) N2a (AID 665).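 Also: compound exposure lasted 16 h at 37 °C before readout.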 Also: potency is read from the fitted curve at half-maximal effect. The conditions noted are these: Potency: caspase-3 activation. An outline of the steps:
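Concentration-response qHTS: compound-induced caspase-3/7 luminescence in N2a cells (16 h, 37 °C), relative to DMSO and 10 uM staurosporine controls; AC50 obtained using the standard Hill equation.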

Assay [8] is described as follows: Cellular Toxicity (caspase-3) NIH 3T3 (AID 666). Also: potency is read from the fitted curve at half-maximal effect.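 As to caspase-3 activation: 0% = DMSO basal and 100% = 100 µM tamoxifen stimulation.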 A digest of the protocol:
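Activity: caspase-3/7 induction, NIH 3T3 cells, 16 hr treatment at 37°C, luminescent Caspase-Glo detection; AC50 via Hill equation.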

Assay [9] deals with Cytochrome P450 2D6 (Homo sapiens) (UniProt P10635). The experiment in a line: qHTS Assay for Inhibitors and Substrates of Cytochrome P450 2D6 (AID 891).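 Also: luciferin methyl ether substrate demethylated by CYP2D6 with NADPH regeneration; % is scaled to controls: 0 for no effect and ±100 for the full control effect; nearly all actives have a fitted effect of over 60% in size.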 A digest of the protocol: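 Luminescent read-out of luciferin formed by 5 nM human CYP2D6 demethylating 30 uM Luciferin-ME EGE (Km level) over 60 min at room temperature after NADPH regeneration addition. Data normalized to full inhibition by 1.43 uM quinidine.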

A short description of assay [10]: Cell Viability - Mesenchymal (AID 546).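 Also: cells exposed to compound for 40 hours before reading; 0% = DMSO only and -100% = 100 µM tamoxifen.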 The conditions noted are these: mesenchymal cells viability, qHTS; activity change, negative = cytotoxicity: at 91.7 µM (top of the series). A digest of the protocol: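 CellTiter-Glo luminescence (intracellular ATP, 20 min room temperature) after 40 hr compound exposure at 37 °C of 1000 glomerulus-derived human kidney mesenchymal cells/well; AC50 values obtained by fitting qHTS concentration-response data to the Hill equation.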

Assay [11] is described as follows: Cellular Toxicity (caspase-3) SHSY5Y (AID 657). A digest of the protocol:
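Readout: caspase-cleaved peptide-aminoluciferin substrate driving luciferase light in SH-SY5Y neuroblastoma cells after 16 h treatment. Response normalized to DMSO and 10 uM staurosporine controls.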

Assay [12] can be described thus: Cellular Toxicity (caspase-3) BJ (AID 658).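 Also: 0% = DMSO basal and 100% = 10 µM staurosporine.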 A digest of the protocol:
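Caspase-Glo 3/7 luminescence, read 1 hr after reagent at room temperature, in normal BJ fibroblasts exposed 16 hours at 37 °C. AC50 values from Hill-equation concentration-response, scaled between DMSO basal and 10 uM staurosporine as 100%.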

A short description of assay [13]: Cellular Toxicity (caspase-3) Mesangial (AID 660).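 Also: combined caspase 3 and 7 activity read by Caspase-Glo luminescence; cells exposed to compound for 16 h before the caspase read.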 An outline of the steps:
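AC50 values come from Hill-equation fits of caspase 3/7 activation, measured as Caspase-Glo luminescence in human glomerular mesangial cells exposed to compound for 16 h at 37 °C; 100% set by 100 uM tamoxifen.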

The nature of assay [14]: Cellular Toxicity (caspase-3) Hek293 (AID 664).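 Also: cells exposed to compound for 16 h at 37 °C before readout.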 A digest of the protocol: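 Apoptosis readout: Caspase-Glo 3/7 signal in human HEK293 cells following 16-hour compound incubation. Responses scaled between DMSO baseline and 100 uM tamoxifen.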
Assay [15] is described as follows: Confirmation and Secondary Assay for Modulators of Hemoglobin Beta Chain Splicing at IVS2 654 locus (AID 910).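 Also: HeLa cells stably carrying EGFP split by mutant beta-globin IVS2-654 intron; per-well total GFP intensity by laser scanning cytometry after 2-day treatment; % of control where 0% means no effect.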 An outline of the steps: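 Readout: per-well total peak green fluorescence (488 nm ex, 500–520 nm em) from objects 5–250 µm, reflecting correct splicing of an EGFP-654 reporter. Compounds were applied for 2 days at 37 °C to overnight-plated HeLa EGFP-654 cells; controls were DMSO and 500 nM IVS2-654 PNA.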

Assay [16] has as its target Cytochrome P450 3A4 (Homo sapiens) (UniProt P08684). The experiment in a line: qHTS Assay for Inhibitors and Substrates of Cytochrome P450 3A4 (AID 884). Also: % is scaled to controls: 0 for no effect and ±100 for the full control effect; nearly all actives have a fitted effect of over 50% in size. An outline of the steps: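 Luminescent readout of luciferin produced by CYP3A4 (20 nM) dealkylation of Luciferin-PPXE, 25 uM (its KM). NADPH-driven reaction ran 60 min at RT after 10 min compound preincubation; data scaled to 57 uM ketoconazole as 100% inhibition.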

Assay [17] has as its target Cytochrome P450 2C9 (Homo sapiens) (UniProt P11712). The experiment in a line: qHTS Assay for Inhibitors and Substrates of Cytochrome P450 2C9 (AID 883). Also: potency is read from the fitted curve at half-maximal effect; nearly all actives have a fitted effect of over 60% in size. A digest of the protocol:
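Inhibition of CYP2C9 is scored as loss of luminescence, with 57uM sulphaphenazole defining 100% inhibition. Substrate Luciferin-H is used at 100uM, equal to its KM; enzyme at 10nM in 25mM KPO4, 60 min at 37C with NADPH regeneration.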

Chain of 3',5'-cyclic-AMP phosphodiesterase 4B (Homo sapiens) (Q07343 whole entry, looked up): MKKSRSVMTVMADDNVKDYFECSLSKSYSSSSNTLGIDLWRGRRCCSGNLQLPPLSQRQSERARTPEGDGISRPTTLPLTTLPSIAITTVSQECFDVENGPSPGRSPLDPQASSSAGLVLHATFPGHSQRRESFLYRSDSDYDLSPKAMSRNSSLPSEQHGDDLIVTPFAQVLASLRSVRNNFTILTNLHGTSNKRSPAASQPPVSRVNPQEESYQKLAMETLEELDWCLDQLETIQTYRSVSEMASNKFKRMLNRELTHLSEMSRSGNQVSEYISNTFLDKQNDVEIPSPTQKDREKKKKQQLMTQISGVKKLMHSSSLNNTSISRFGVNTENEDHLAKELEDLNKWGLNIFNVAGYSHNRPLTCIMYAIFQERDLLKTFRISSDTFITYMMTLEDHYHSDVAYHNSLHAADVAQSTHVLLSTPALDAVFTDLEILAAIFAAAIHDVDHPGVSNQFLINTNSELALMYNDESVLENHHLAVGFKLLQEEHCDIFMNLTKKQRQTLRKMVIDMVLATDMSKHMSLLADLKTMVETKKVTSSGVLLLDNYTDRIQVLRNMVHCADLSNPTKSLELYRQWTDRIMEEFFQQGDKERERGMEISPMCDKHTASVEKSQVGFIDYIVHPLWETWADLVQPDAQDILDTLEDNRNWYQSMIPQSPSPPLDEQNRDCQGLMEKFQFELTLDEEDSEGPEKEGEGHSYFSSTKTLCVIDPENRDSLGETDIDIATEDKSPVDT
Chain of Cytochrome P450 3A4 (Homo sapiens) (P08684 whole entry, looked up): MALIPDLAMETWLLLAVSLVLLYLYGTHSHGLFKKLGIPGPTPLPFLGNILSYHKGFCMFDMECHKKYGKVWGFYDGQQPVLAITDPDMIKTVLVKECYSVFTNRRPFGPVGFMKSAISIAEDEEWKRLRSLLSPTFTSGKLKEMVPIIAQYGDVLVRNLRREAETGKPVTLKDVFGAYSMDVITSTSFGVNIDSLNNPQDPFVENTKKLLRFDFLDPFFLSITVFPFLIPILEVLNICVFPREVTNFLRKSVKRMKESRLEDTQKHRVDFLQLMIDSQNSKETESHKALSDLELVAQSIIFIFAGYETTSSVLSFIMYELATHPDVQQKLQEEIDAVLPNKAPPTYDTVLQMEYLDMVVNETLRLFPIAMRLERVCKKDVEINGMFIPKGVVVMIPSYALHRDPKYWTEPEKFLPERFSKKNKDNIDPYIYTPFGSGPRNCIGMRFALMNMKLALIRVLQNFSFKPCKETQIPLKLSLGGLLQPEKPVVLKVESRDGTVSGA
Chain of Guanine nucleotide-binding protein G(i) subunit alpha-1 (Homo sapiens) (P63096 whole entry, looked up): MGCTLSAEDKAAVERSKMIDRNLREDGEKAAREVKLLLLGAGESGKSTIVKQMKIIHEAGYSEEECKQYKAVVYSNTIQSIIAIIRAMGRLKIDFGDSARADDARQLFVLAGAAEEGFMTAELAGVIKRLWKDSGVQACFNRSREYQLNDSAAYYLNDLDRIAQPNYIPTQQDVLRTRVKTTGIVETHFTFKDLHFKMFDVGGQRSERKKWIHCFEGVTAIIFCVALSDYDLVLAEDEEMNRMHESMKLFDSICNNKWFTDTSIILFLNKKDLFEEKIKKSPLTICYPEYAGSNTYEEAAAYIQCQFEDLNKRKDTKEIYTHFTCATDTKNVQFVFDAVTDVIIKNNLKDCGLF
Chain of Cytochrome P450 2D6 (Homo sapiens) (P10635 whole entry, looked up): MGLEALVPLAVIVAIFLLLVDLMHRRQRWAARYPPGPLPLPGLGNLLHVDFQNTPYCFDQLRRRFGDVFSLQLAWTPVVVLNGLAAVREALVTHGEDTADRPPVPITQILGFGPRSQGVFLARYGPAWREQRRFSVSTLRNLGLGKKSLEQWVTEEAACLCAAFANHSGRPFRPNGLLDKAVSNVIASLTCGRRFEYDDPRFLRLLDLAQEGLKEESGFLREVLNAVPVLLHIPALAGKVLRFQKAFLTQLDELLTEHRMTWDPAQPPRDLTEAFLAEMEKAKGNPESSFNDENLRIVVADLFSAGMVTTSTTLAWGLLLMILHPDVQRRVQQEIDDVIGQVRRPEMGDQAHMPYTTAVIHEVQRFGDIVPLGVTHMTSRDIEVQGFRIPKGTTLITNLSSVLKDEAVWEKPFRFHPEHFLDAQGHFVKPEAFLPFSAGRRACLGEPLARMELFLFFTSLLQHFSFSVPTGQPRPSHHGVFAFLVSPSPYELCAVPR
Chain of Cytochrome P450 2C9 (Homo sapiens) (P11712 whole entry, looked up): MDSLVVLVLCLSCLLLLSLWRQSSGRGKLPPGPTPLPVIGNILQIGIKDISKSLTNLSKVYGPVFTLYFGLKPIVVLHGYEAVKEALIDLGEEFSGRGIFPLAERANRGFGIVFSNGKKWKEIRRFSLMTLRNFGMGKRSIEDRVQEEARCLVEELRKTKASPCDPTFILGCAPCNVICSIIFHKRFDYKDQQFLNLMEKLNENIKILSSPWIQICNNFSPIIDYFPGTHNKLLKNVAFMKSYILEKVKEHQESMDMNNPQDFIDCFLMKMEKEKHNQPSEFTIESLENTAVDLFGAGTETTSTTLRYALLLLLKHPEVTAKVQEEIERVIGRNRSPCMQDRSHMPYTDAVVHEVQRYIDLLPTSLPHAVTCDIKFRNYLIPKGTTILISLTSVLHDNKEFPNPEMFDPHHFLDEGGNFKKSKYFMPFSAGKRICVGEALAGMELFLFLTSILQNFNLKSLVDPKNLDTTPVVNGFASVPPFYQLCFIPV

For the molecule `O=C(OCCOCCO)c1ccccc1Nc1cccc(C(F)(F)F)c1`, in assay [1], the call was inactive.
Regarding `C[C@@H]1C(=O)NC2=Nc3cccc(Cl)c3CN21`, the result in [1] and in assay [2] was inactive.
On to `COc1cccc2c1C(=O)c1c(O)c3c(c(O)c1C2=O)C[C@@](O)(C(C)=O)C[C@@H]3O[C@H]1C[C@H](N)[C@H](O)[C@H](C)O1`, for which the result in assay [1] and in assay [3] was inactive. Also, the Potency was 31600 nM (active) in [4]; 126 nM (active) in assay [5]; 12600 nM (active) in assay [6]; 3980 nM (active) in assay [7]; 31600 nM (active) in assay [8]. For the same molecule, in assay [9], the Potency entry was “inactive”.
`C[C@@H](CN(C)C)CN1c2ccccc2Sc2ccccc21`: the molecule was classed as inactive in assay [1].
`C=CCc1ccc(O)c(OC)c1`: the activity change, negative = cytotoxicity in [10] is 5.14%. The molecule was classed as inactive in [3], in [12], in assay [13], in [14] and in assay [15]. Besides, the Potency entry in assay [11], in assay [4], in [5], in [6], in assay [7] and in [8] was “inactive” each time.
As for `CC(C)COC(=O)OCN1C(=O)CN(CCN2CC(=O)N(COC(=O)OCC(C)C)C(=O)C2)CC1=O`, the molecule was classed as inactive in assay [1] and in assay [2].
For `CC(O)C(=O)O` (stereo not given), the activity change, negative = cytotoxicity in assay [10] is -3.83%. Also, the result in assay [3], in assay [12], in assay [13] and in [14] was inactive. For the same molecule, the Potency result in assay [11], in assay [4], in assay [5], in assay [6], in assay [7] and in assay [8] was “inactive” throughout. Further, the Potency entry in assay [16] is “inactive”.
With `CC(=O)c1ccc2c(c1)N(CCCN1CCC(CCO)CC1)c1ccccc1S2`, the molecule was called inactive in assay [1].
As for `O=C1OC(c2ccc(O)cc2)(c2ccc(O)cc2)c2ccccc21`, the activity change, negative = cytotoxicity in [10] was -12.7%. Further, the outcome in assay [3], in assay [12], in assay [13], in assay [14] and in assay [15] was inactive. The Potency entry in assay [11], in assay [4], in [5], in assay [6], in [7] and in [8] was “inactive” each time.
In the case of `C[C@H](O)C(=O)Nc1c(I)c(C(=O)NC(CO)CO)c(I)c(C(=O)NC(CO)CO)c1I`, the molecule was called inactive in [1].
For the molecule `C[C@H]1[C@H](NC(=O)/C(=N/OC(C)(C)C(=O)O)c2csc(N)n2)C(=O)N1S(=O)(=O)O` (stereo in doubt), the outcome in assay [1] was inactive.
Regarding `C=C(CC)C(=O)c1ccc(OCC(=O)O)c(Cl)c1Cl`, in assay [10], the activity change, negative = cytotoxicity was -21.9%. Moreover, the call in [1], in assay [3], in assay [12], in assay [13], in assay [14] and in assay [15] was inactive. For the same molecule, the Potency entry in assay [11], in assay [4], in [5], in [6], in [7] and in assay [8] was “inactive” in each case. Also, the Potency entry in assay [16] was “inactive”. Besides, the Potency in assay [17] was 631 nM (active).
For the molecule `Cc1c2oc3c(C)ccc(C(=O)N[C@@H]4C(=O)N[C@H](C(C)C)C(=O)N5CCC[C@H]5C(=O)N(C)CC(=O)N(C)[C@@H](C(C)C)C(=O)O[C@@H]4C)c3nc-2c(C(=O)N[C@@H]2C(=O)N[C@H](C(C)C)C(=O)N3CCC[C@H]3C(=O)N(C)CC(=O)N(C)[C@@H](C(C)C)C(=O)O[C@@H]2C)c(N)c1=O` (I: T[dV]P[Sar][NMeV] / II: T[dV]P[Sar][NMeV]; ester I:1-I:C, II:1-II:C; linker I:N-II:N via Actinocin(9to1)), the activity change, negative = cytotoxicity in [10] is -18.7%. Also, the result in assay [3], in assay [12], in [13] and in assay [14] was inactive. In addition, the Potency result in assay [4] is “inactive”. In addition, the Potency in [5] was 15.8 nM (active); in assay [6], 126 nM (active); in assay [7], 7.94 nM (active); in assay [8] it was 25.1 nM (active).
With `O=C(O)CCCCC(=O)O`, the activity change, negative = cytotoxicity in assay [10] was 3.41%. In addition, the call in assay [3], in [12], in assay [13] and in [14] was inactive. Moreover, the Potency entry in assay [11], in assay [4], in [5], in [6], in [7] and in assay [8] was “inactive” throughout. Besides, in [16], the Potency entry is “inactive”.
